# Assay results: the supplement of paper PMC7156485
# Values without a mark were called inactive.
# Test system: HCC1569
# Assay: H1.0 immunofluorescence intensity relative to DMSO (% of DMSO); higher = stronger H1.0 induction, active = 140 or more
# Settings: concentration: 10 µM; 24 h
# Outline: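 Compounds were applied at 10 µM for 24 h at 37 °C, in triplicate, to HCC1569 and TDF cells. The cells were then fixed and stained for H1.0, and nuclei were counterstained with DAPI. Nuclear H1.0 intensity or cell number is reported relative to the plate control as a percent, taking the median of replicates. Smoothing for positional effects was applied to HCC1569 values only.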
# 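Note: TDF is a line of transformed human dermal fibroblasts of mesenchymal origin.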
row,SMILES,H1.0 immunofluorescence intensity
1,CCN(CC)CC#CCOC(=O)C(O)(c1ccccc1)C1CCCCC1.Cl (centres undefined) [Oxybutynin Chloride],97.4
2,"COc1cc(C(=O)c2ccc3ncccc3c2)cc(OC)c1OC [quinolin-6-yl(3,4,5-trimethoxyphenyl)methanone]",167 (active)
3,Cc1cn(C2CC(N=[N+]=[N-])C(CO)O2)c(=O)[nH]c1=O (centres undefined) [3'-Azido-3'-deoxythymidine],97.8
4,CNC(=O)c1cc(Oc2ccc(NC(=O)Nc3ccc(Cl)c(C(F)(F)F)c3)cc2)ccn1 [Sorafenib],68.6
5,CON=C(C(=O)NC1C(=O)N2C(C(=O)O)=C(COC(C)=O)CSC12)c1csc(N)n1 (centres undefined) [Cefotaxime Acid],103
6,Nc1ccccc1NC(=O)CCCCCCC(=O)Nc1ccccc1 [N~1~-(2-aminophenyl)-N~8~-phenyloctanediamide],145 (active)
7,COc1cc2oc(=O)ccc2cc1O [Isoscopoletine],89.1
8,CC(C)=CCCC(C)=CCCC(C)=CCSCC(=O)O [Farnesylthoiacetic acid],96.1
9,COc1ccccc1O [Guaiacol],107
